Assay outcomes: PubChem, National Center for Advancing Translational Sciences (NCATS)
PKM2 act = qHTS Assay for Activators of Human Muscle isoform 2 Pyruvate Kinase | Pyruvate kinase PKM (Homo sapiens), P14618 | purified PKM2, Kinase-Glo ATP luminescence, activation; response scale: 0% is enzyme alone, no compound | Potency, µM (titrated, usually from 57.5 µM), without a hit: top-dose activation, hits mostly activators | 260,000 compounds, 0.34% hits | AID 1631, 2009; note: % is set by controls: 0 for no effect and ±100 for the full control effect; nearly all actives have a fitted effect of over 55% in size
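ATP formation by purified human PK-M2, quantified via coupled luciferase luminescence after 1 h at room temperature with 0.1 mM ADP and 0.5 mM PEP final.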
PLK1 PBD block = qHTS for Inhibitors of PLK1-PDB (polo-like kinase 1 - polo-box domain): Primary Screen | Serine/threonine-protein kinase PLK1 (Homo sapiens), P53350 | Potency, µM, without a hit: max response, negative = inhibition, actives largely listed as inhibitors | 360,000 compounds, 2.8% hits | AID 720504, 2013 | Plk1 PBD binding of FITC phosphopeptide, fluorescence polarization; note: series mostly up to about 57 µM; % is set by controls: 0 for no effect and ±100 for the full control effect; nearly all actives have a fitted effect of over 65% in size
KAT2A inh = qHTS Assay for Inhibitors of GCN5L2; Potency, µM (highest dose often 58.9 µM), inactives show at the top dose activity change, negative = inhibition, actives largely listed as inhibitors; AID 504327, 2011; GCN5L2 HAT assay, ThioGlo1 CoA-SH fluorescence; 390,000 compounds, 0.21% hits; note: % is set by controls: 0 for no effect and ±100 for the full control effect
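Compounds, pin-transferred from DMSO stocks, meet 20nM GCN5L2 for 15 min before the reaction begins with H3(1-25) peptide (75uM) and acetyl-CoA (70uM). Thiol-reactive ThioGlo1 reports CoA release over 20 min at room temperature.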
GLS inh = qHTS for Inhibitors of Glutaminase (GLS) | GLS enzymatic activity, qHTS titration | Potency, µM (top dose mostly 45.5 µM), for the others: top-dose activity change, negative = inhibition, actives largely listed as inhibitors | AID 624170, 2012 | 410,000 compounds, 0.21% hits; note: % is set by controls: 0 for no effect and ±100 for the full control effect
Target sequence (O94925 whole entry, looked up): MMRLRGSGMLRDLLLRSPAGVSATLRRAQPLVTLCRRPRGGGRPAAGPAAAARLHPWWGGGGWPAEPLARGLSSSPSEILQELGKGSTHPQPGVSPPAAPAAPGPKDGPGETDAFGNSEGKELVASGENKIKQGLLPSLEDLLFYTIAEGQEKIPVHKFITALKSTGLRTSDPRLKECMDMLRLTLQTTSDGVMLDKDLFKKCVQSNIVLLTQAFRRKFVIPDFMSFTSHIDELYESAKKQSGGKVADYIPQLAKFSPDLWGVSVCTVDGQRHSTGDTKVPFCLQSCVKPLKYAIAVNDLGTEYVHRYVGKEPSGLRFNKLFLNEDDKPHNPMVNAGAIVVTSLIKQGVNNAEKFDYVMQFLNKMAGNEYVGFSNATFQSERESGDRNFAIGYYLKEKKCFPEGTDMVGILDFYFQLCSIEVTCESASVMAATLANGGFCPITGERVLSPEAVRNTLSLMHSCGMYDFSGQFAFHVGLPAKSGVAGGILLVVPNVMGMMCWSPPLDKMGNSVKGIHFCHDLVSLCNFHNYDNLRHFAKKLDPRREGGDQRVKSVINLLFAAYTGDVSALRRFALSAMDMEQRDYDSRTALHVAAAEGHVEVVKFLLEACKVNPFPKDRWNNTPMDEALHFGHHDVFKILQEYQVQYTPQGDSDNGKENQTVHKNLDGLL
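hKGA in 45 mM KH2PO4 (pH 8.2), 0.02% Tween-20 with compound, then 1mM L-Glutamine (stock as added) plus glutamate oxidase/HRP/Amplex red coupling mix. Fluorescence read initially and after 30 min at RT; signal change reflects glutamate formation.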
VDR inhibitor = Inhibitors of the vitamin D receptor (VDR): qHTS; 400,000 compounds, 0.93% hits; Vitamin D3 receptor (Homo sapiens), P11473; Potency, µM, for inactives: max response, negative = inhibition, usual class: inhibitors; VDR-SRC2-3 peptide fluorescence polarization, 2 h; note: % is set by controls: 0 for no effect and ±100 for the full control effect
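Measured by FP: displacement of SRC2-3 coactivator peptide from VDR by library compounds, following a two-hour ambient incubation.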
Mito fusion act = qHTS Assay for Small Molecule Inhibitors of Mitochondrial Division or Activators of Mitochondrial Fusion; S. cerevisiae fusion-defective mutant growth rescue, CellTiterGlo 48 h; Potency, µM (doses to about 46.1 µM), without a hit: at the top dose growth rescue (activation), most hits filed as activators; 320,000 compounds, 0.23% hits; AID 485298, 2010; note: % of control where 0% means no effect; nearly all actives have a fitted effect of over 45% in size
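Growth-rescue viability read-out: after 48 h at the non-permissive 37C in glycerol/ethanol YPEG, yeast mitochondrial fusion mutants are measured by CellTiterGlo luminescence; compounds (23 nl pinned per well) restoring growth score as division inhibitors or fusion activators.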
VDR confirm = qHTS for Inhibitors of the vitamin D receptor (VDR): Hit Validation in Primary Screen; shares compounds with VDR inhibitor; VDR-coactivator inhibition assay, qHTS confirmation; Potency, µM, most hits filed as inhibitors; 840 compounds, 89% hits; AID 602199, 2012
VDR FP fluor = qHTS for Inhibitors of the vitamin D receptor (VDR): Hit Validation using a Fluorescein Assay; shares compounds with VDR inhibitor; Potency, µM (top dose mostly 57.1 µM), without a hit: top-dose activity change, negative = inhibition, most hits filed as inhibitors; AID 602200, 2012; 840 compounds, 48% hits; VDR-coactivator binding, fluorescein fluorescence polarization
VDR bla reporter = qHTS for Inhibitors of the vitamin D receptor (VDR): Hit Validation using a Beta-Lactamase Assay; Potency, µM (doses to about 46.1 µM), for the others: top-dose activity change, negative = inhibition, usual class: inhibitors; AID 602202, 2012; 840 compounds, 23% hits; VDR beta-lactamase reporter cells, FRET ratio; cells co-treated with VDR agonist LG190178; shares compounds with VDR inhibitor; note: % is set by controls: 0 for no effect and ±100 for the full control effect
VDR cytotox = qHTS for Inhibitors of the vitamin D receptor (VDR): Hit Validation using a Cytotoxicity Assay. cytotoxicity counter-screen, cell viability, qHTS. 840 compounds, 18% hits. Potency, µM (top dose mostly 48.3 µM), for inactives: top-dose activity change, negative = cytotoxicity, hits mostly cytotoxic. AID 602204, 2012. shares compounds with VDR inhibitor;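 note: plate controls were DMSO for no effect and high-concentration cycloheximide for full effect; nearly all actives have a fitted effect of over 75% in size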
* = called active by the depositor. An excerpt weighted towards active compounds, which were near 3.4% of everything screened. Calls come from the whole dose curve; as a rule, active = well fitted curve in the direction sought with a large enough effect; inconclusive = small, poorly fitted or top-dose-only effect, or another doubt; inactive = no such curve, though single readings can be large; an effect the other way counts as inactive or inconclusive. Potency is the fitted concentration of half-maximal effect.

What do the screens show for `O=C(Nc1cccc(Oc2ccccc2)c1)C1Cc2c(-c3ccccc3)ccnc2O1` (stereo not given)?
PLK1 PBD block: -3%; GLS inh: -23%

How did COCCN=C1Sc2nc3ccc(C)cc3cc2CN1Cc1cccs1 do in these assays?
PKM2 act: 1%; PLK1 PBD block: -16%; KAT2A inh: -6%; GLS inh: 0%; VDR inhibitor: -15%; Mito fusion act: 21%

What do the screens show for `CCOC(=O)c1nn(-c2ccc(F)cc2)c(=O)c2c(N)scc12`?
PKM2 act: 9%; PLK1 PBD block: inconclusive; KAT2A inh: 0%; GLS inh: -4%; VDR inhibitor: 7.9µM*; Mito fusion act: -29%; VDR confirm: 27*; VDR FP fluor: inconclusive; VDR bla reporter: 40%; VDR cytotox: 34%

Results for COCc1cccc(-c2csc(C(C)(O)c3ccc(OC)cc3)n2)c1 (stereo not given) ?
PLK1 PBD block: -2%; GLS inh: -7%

Results for CCOc1cc(C2Nc3ccccc3C(=O)N2Cc2ccco2)ccc1OCc1ccccc1Cl (stereo not given) ?
VDR inhibitor: -27%

How did O=C(CSc1nc2ccc(S(=O)(=O)N3CCOCC3)cc2[nH]1)N1CCOCC1 do in these assays?
PKM2 act: -20%; PLK1 PBD block: 2.2µM*; KAT2A inh: -17%; GLS inh: -12%; VDR inhibitor: 22µM*; Mito fusion act: -1%; VDR confirm: 3.8*; VDR FP fluor: inconclusive; VDR bla reporter: 9%; VDR cytotox: 14%

Results for COC(=O)c1ccc(Cn2cc(/C=C\[N+](=O)[O-])c3ccccc32)o1 ?
PKM2 act: inconclusive; PLK1 PBD block: inconclusive; KAT2A inh: -9%; GLS inh: 0%; VDR inhibitor: 25µM*; Mito fusion act: -18%; VDR confirm: 21*; VDR FP fluor: inconclusive; VDR bla reporter: inconclusive; VDR cytotox: inconclusive

Results for Cc1ccccc1Nc1nc(N)c(C(=O)c2ccccc2Cl)s1 ?
KAT2A inh: 0%; GLS inh: -6%; VDR inhibitor: -2%

Results for COC(=O)C1=C(C)N(Cc2ccco2)C(=O)/C1=C\c1ccc([N+](=O)[O-])cc1 ?
PKM2 act: inconclusive; PLK1 PBD block: -27%; KAT2A inh: -8%; GLS inh: -3%; VDR inhibitor: 22µM*; Mito fusion act: 5%; VDR confirm: inconclusive; VDR FP fluor: 28%; VDR bla reporter: -29%; VDR cytotox: inconclusive

What do the screens show for `Cc1ccc(NC(=O)C2=C(c3ccccc3)S(=O)(=O)CCS2(=O)=O)cc1`?
PLK1 PBD block: 6µM*; KAT2A inh: inconclusive; GLS inh: 0%; VDR inhibitor: inconclusive; Mito fusion act: -3%; VDR confirm: 6.3*; VDR FP fluor: 8.9µM*; VDR bla reporter: 6.5µM*; VDR cytotox: inconclusive

Results for CCSC1=NC(C)(C)C=C(/C=C/c2ccc(Cl)cc2Cl)N1 ?
PKM2 act: -8%; PLK1 PBD block: inconclusive; KAT2A inh: inconclusive; GLS inh: -2%; VDR inhibitor: inconclusive; Mito fusion act: -1%; VDR confirm: 14*; VDR FP fluor: 16µM*; VDR bla reporter: 23µM*; VDR cytotox: inconclusive

Results for CC1C/C(=C/c2ccncc2)C(=O)/C(=C/c2ccncc2)C1 (stereo not given) ?
PKM2 act: 14%; PLK1 PBD block: -27%; KAT2A inh: -11%; GLS inh: -17%; VDR inhibitor: 22µM*; Mito fusion act: 3%; VDR confirm: 6.7*; VDR FP fluor: 3.5µM*; VDR bla reporter: 5.2µM*; VDR cytotox: 21µM*

Results for CCOC(=O)c1c(C)oc2c1c(C(c1cccnc1)N1CCOCC1)c(O)c1ccccc12 (stereo not given) ?
PKM2 act: 16%; PLK1 PBD block: 6.7µM*; KAT2A inh: -18%; GLS inh: 18%; VDR inhibitor: inconclusive; Mito fusion act: -12%; VDR confirm: 16*; VDR FP fluor: 13µM*; VDR bla reporter: inconclusive; VDR cytotox: inconclusive

What do the screens show for `O=C(CCl)Nc1cccc2ncccc12`?
PKM2 act: 10%; PLK1 PBD block: -1%; KAT2A inh: 3%; GLS inh: 8%; VDR inhibitor: 13%; Mito fusion act: -21%

How did CCOc1ccc(N2C(=O)c3cccnc3C2Nc2ccc(Cl)cc2)cc1 (stereo not given) do in these assays?
PKM2 act: -1%; PLK1 PBD block: -4%; KAT2A inh: -20%; GLS inh: -3%; VDR inhibitor: 11%; Mito fusion act: 2%
